Laboratory results: PubChem BioAssay AID686971 (National Center for Advancing Translational Sciences (NCATS), 2013)
About 7,500 (2.1%) of roughly 360,000 compounds were called active. Inconclusive results (about 8%) are left out. The sample holds actives, similar compounds and a random draw of the others, so the mix is not that of the screen. A number with no mark means an inactive call. Calls come from the whole dose curve; as a rule, active = well fitted cell-killing curve with a large enough effect; inconclusive = small, poorly fitted or top-dose-only effect, or effect the other way, or another doubt; inactive = no such curve, though single readings can be large or run the other way.

Assay: qHTS for induction of synthetic lethality in tumor cells producing 2HG: qHTS for the HT-1080-IDH1KD cell line
Conditions: HT-1080 IDH1 knockdown viability, ATP luminescence, 48 h; series mostly up to 46.1 µM; activity, negative = toxicity: at the top concentration
Excerpt: Unbiased genomic sequencing for 22 glioma genomes found recurrent mutation of IDH1 on chromosome 2q33, a gene encoding the cytosolic isoform of IIDH1 associated with the tri-carboxylic acid cycle (TCA) that catalyzes the oxidative decarboxylation of isocitrate, yielding alpha-ketoglutarate and CO2 via NADP+ to NADPH conversion. Subsequent studies confirmed the recurrent IDH mutations in up to 70% of secondary gliomas and in 10% of AML cases. In addition, the somatic mutation of cancer-associated IDH1 is a point mutation resulting in various amino-acid substituents at Arginine132 (IDH1 R132), a key residue found in the enzyme's active site that when mutated, results in the loss-of-function in metabolizing isocitrate but confers a gain-of-function to produce the oncometabolite 2-hydroxyglutarate (2HG). This in effect defines IDH1 as an oncogene and provides an extraordinary opportunity to discover chemical probes against mutant IDH1 that may translate into much needed new therapies for glioma and AML patients.
This assay aims to perform a synthetic-lethal screen for chemical probes specific for 2HG-producing tumor cells using matched paired cell lines (1) HT-1080-NT fibrosarcoma cell line that overproduces 2HG and (2) HT-1080-IDH1KD cell line which has IDH1 expression knocked-down. Desirable compounds are toxic to the NT fibrosarcoma cell line but not to the IDH1KD cell line. The data in this AID corresponds to the results of the qHTS against the HT-1080 IDH1KD cell line.
[1] Dang L, Jin S, Su SM. IDH mutations in glioma and acute myeloid leukemia. Trends of Mol Med. 2010; 16(9): 387-97.
[2] Dang L et al. Cancer-associated IDH1 mutations produce 2-hydroxyglutarate. Nature. 2010; 465(7300):966.
Molecular Libraries Probe Production Centers Network [MLPCN]
NIH Chemical Genomics Center [NCGC]
Assay Submitter (PI): Lenny Dang Ph.D., Agios Pharmaceuticals
Suspensions of trypsinized HT-1080-IDH1KD cells were dispensed into white, tissue culture-treated, solid 1536-well plates at 5uL/well (750 cells/well final concentration) in RPMI medium supplemented with 5% FBS. Plates were incubated at 37 degrees C for 2 hours, after which 23 nL of compounds or DMSO were delivered to each well using a pin tool. Plates were then incubated at 37 degrees C for an additional 48 hours. CellTiter-Glo viability reagent (Promega) was dispensed into wells (2.5uL/well) and incubated at room temperature for 10 minutes. The plates were measured on a PerkinElmer ViewLux plate reader for luminescent signal (clear filter, 1 sec exp.). DMSO-treated control wells and media-only (no cells) control wells were used to normalize %Activity of identified toxic compounds; DMSO-treated wells corresponded to 0%Activity (100% viability), while media-only controls were used to normalize 100%Activity (0% viability). To minimize variability between cell lines, both HT-1080-NT and HT-1080-IDH1KD lines were dispensed and treated with identical compound series in single batches.
Concentration-response curves were fitted to the signals arising from the resulting luminescence. The concentration-effect curves were then classified based on curve quality (r2), response magnitude and degree of measured activity, and compounds were subsequently categorized based on their curve class.
Potency is the fitted concentration of half-maximal effect.

Structure (SMILES) | Potency | activity, negative = toxicity [%]
COc1ccc(-c2c(C#N)cnc(C)c2C)c(O)c1OC |  | 4.41
O[C@@H]1C[C@H](c2ccccc2)N(Cc2cccs2)C[C@H]1n1cc(C2CC2)nn1 |  | 7.32
Cc1ccc(C)c(OCC(=O)NNC(=O)C2CCC2)c1 |  | 7.65
Cc1cccc(C(=O)Nc2ccc(C(=O)N/N=C/c3cccc(C)n3)cc2)c1 |  | -19.7
Cc1cc(C)c(-c2c(O)c3ccccc3n(C)c2=O)c(C)c1 |  | 6.69
O=S1(=O)C[C@@H](N2CCN(CCO)CC2)[C@H](COCc2ccccc2)N1 |  | -5.58
O=S(=O)(O)c1nc2ccccc2n1Cc1ccc(Cl)cc1Cl |  | -15.2
COc1ccc(NC(=O)CCNC(=O)Cn2cnc3sc4c(c3c2=O)CCCC4)cc1OC |  | 1.16
O=C(COc1cccc(Cl)c1)NCc1ccccc1 |  | 5.21
O=C(CCc1ccccc1)NNc1ccc(F)cc1 | 2.31 µM (active) | 
CN1c2ccc(C=O)c3c(C=O)ccc(c23)N(C)C1(C)C | 11.6 µM (active) | 
CC(=O)Nc1ccc2nc(NC(=O)CS(=O)(=O)c3ccc(F)cc3)sc2c1 |  | -0.314
CN(CCO)C(=O)c1nc[nH]c1C(=O)N(C)Cc1ccccc1 |  | 0.785
CC(C)C[C@H]1CNC(=S)N1C[C@H]1CCCN1C[C@H](Cc1ccc(O)cc1)N1C[C@H](Cc2ccc(O)cc2)N(CC2CCCCC2)C1=S | 14.6 µM (active) | 
O=C(N/N=C/c1cccc(O)c1)c1cc2c(ccc3ccccc32)o1 |  | -9.35
CCOC(=O)c1ccc(-c2ccc(C(=O)Nc3cccnc3)o2)cc1 |  | -18.7
C=CCn1c(CC(=O)Nc2cccc(OC)c2)nnc1SCC(=O)NC1CCCCC1 |  | -3.5
CCOc1ccc(NC(=O)c2ccccc2NS(C)(=O)=O)cc1 |  | 2.92
Cc1ccc(S(=O)(=O)N[C@H](CO)C(C)C)cc1 |  | 26.3
COCCSc1nnc(NC(=O)CCS(=O)(=O)Cc2ccccc2)s1 |  | -2.55
O=[N+]([O-])c1ccc(CN2CC(N3CCC(c4ccccc4)CC3)CS2(=O)=O)cc1 (configuration not stated) |  | -9.12

Structure (SMILES) | Potency | activity, negative = toxicity [%]
Cc1nccn1-c1ccc(NC(=O)[C@H]2O[C@@H](n3cnc4c(N)ncnc43)[C@H](O)[C@@H]2O)cc1 |  | 19.9
CC1C(=O)N(Cc2cn(CC3CCCCC3)nn2)CCS(=O)(=O)N1Cc1ccc(-c2cccc(N(C)C)c2)cc1 (configuration not stated) |  | -17.4
CCc1ccc(CNC(=O)C2CC(=O)N(CCc3ccc(C)cc3)C2)cc1 (configuration not stated) |  | -11.8
Cc1onc(NC(=O)c2ccc([N+](=O)[O-])o2)c1Br |  | -35.8
Cc1ccc2nc(/C(C#N)=C\c3ccc(OC(=O)c4cccs4)cc3)[nH]c2c1 | 7.94 µM (active) | 
COCCCn1c(=O)/c(=C/c2ccccc2OC(C)C)s/c1=C(\C#N)C(=O)Nc1ccc(C(=O)O)cc1 |  | -17.7
COc1ccccc1N1CCN(C(=O)c2cc(=O)c3cc(C)cc(C)c3o2)CC1 | 0.0103 µM (active) | 
O=[N+]([O-])c1ccccc1/C=C/CN1CCCC(CO)C1 (configuration not stated) |  | -11.4
CCOC(=O)c1cc(NC(=O)c2cccnc2)ccn1 |  | 2.72
Cc1ccccc1OCC(=O)Nc1ccc(N2CCN(C(=O)C(C)C)CC2)c(Cl)c1 | 13 µM (active) | 
COc1cc2nc(N3CCCN(C)CC3)nc(NC3CC3)c2cc1OC |  | -19
CCCCc1c(-c2ccc(Br)cc2)ncn1CCc1ccccc1OC | 7.31 µM (active) | 
CCOC(=O)C1CCCN(C(=O)c2cccc3ccccc23)CC1 (configuration not stated) |  | 4.57
O=C(c1ncn2c1c(=O)[nH]c1ccccc12)N1CCc2ccccc2C1 |  | 0.374
O=C1CC[C@@H](C(=O)N2CSC[C@@H]2C(=O)Nc2ccc(C(F)(F)F)cc2)N1 |  | -2.41
NC(N)=N/N=C/c1ccc(Cl)c([N+](=O)[O-])c1 | 23.1 µM (active) | 
CCOC(=O)C1CCN(c2c(Nc3cc(C)cc(C)c3)c(=O)c2=O)CC1 | 4.61 µM (active) | 
CCc1nc2c(=O)[nH]cnc2o1 |  | 6.79
COc1ccc(C(C)(NC(C)=O)c2nc(-c3ccc(S(C)(=O)=O)cc3)cs2)cc1 (configuration not stated) |  | 8.14
Cc1ccc(CN2CCC(n3nccc3NC(=O)CCCc3ccccc3)CC2)o1 |  | -3.69
C[C@H](CO)N1C[C@H](C)[C@@H](CN(C)Cc2ccc3c(c2)OCO3)OCc2cnnn2CCCC1=O |  | 21.3

Structure (SMILES) | Potency | activity, negative = toxicity [%]
O=C(CC(CC(=O)c1ccccc1)c1ccco1)c1ccccc1 |  | 0.921
O=C(Nc1ccc(Cl)cn1)c1ccccc1-c1ccccc1 |  | 5.73
CCOCc1nnc(NC(=O)CSc2ccc(C)cc2)s1 |  | 13.4
CCC(C(=O)NCc1ccccc1)n1c(Cc2cc(F)cc(F)c2)nc2ccccc21 (configuration not stated) |  | 3.45
c1ccc(C(c2ccccc2)N2CCN(Cc3nnnn3C3CCCCC3)CC2)cc1 |  | 0.86
O=C(NCCC1CCCCN1S(=O)(=O)c1cccs1)C(=O)Nc1ccc(F)cc1F (configuration not stated) | 14.6 µM (active) | 
COC(=O)C1C(=O)NCC1c1ccc(C)cc1 (configuration not stated) |  | 15.5
Cc1cc(NC(=O)CCC(=O)N(c2ccccc2)C(C(=O)NC2CCCC2)c2ccncc2)no1 (configuration not stated) |  | 18.2
CCCCc1ccc(S(=O)(=O)NC(=O)C2(C)CCN2C(=O)c2ccccc2)cc1 (configuration not stated) |  | 11
O=c1[nH]c(CCl)nc2cc(-c3ccc(Cl)cc3)sc12 | 11.6 µM (active) | 
CCN(CC)CCn1cnc2c1c(=O)[nH]c(=O)n2Cc1ccccc1 |  | 1.96
CCc1ccc(C(CNc2nc(C(F)(F)F)nc3ccccc23)N(C)C)cc1 (configuration not stated) | 20.6 µM (active) | 
Cc1nc2c(OCc3ccc(Cl)cc3)cccn2c1N(C)Cc1cccs1 | 16.4 µM (active) | 
Nc1ncnc2c1ncn2[C@@H]1O[C@H](C(=O)NS(=O)(=O)c2c(Cl)nc3sccn23)[C@@H](O)[C@H]1O |  | 13.5
Cc1ccc(O)c(CNc2nc3ccccc3[nH]2)c1 |  | -0.158
Nc1cc(=O)c2[nH]cnc2[nH]1 |  | -25.5
CCCCN(C=O)c1c(CC)nc2c(OCc3ccccc3C(=O)OC)cccn12 |  | -11.3
O=C(CC(O)(C(F)(F)F)C(F)(F)F)Nc1ccc(Cl)c(Cl)c1 | 11.6 µM (active) | 
COc1ccc(CNC(=O)CCN2C(=O)c3ccccc3C2=O)cc1 |  | 17.2
O=C1c2ccccc2C(=O)N1CCC#Cc1ccc2cc(C3(O)CCCCC3)oc(=O)c2c1 |  | 12.8
